In all, about 1,600 compounds were measured (“Hit score”: median about 0.13, highest 2% from about 0.46 on). Many of the other results were omitted from the sample, so the highest values are more common in it than they were.

In the test the test system is SARS-CoV-2. The test can be described thus: Antiviral activity against SARS-CoV-2 (USA-WA1/2020 strain) measured by imaging in HRCE cells at MOI 0.4 after 96 hrs (reported as hit score from 0-1 for on-disease vs off-disease activity: scores >0.6 considered hits). It is filed as functional, Homo sapiens.
On to `CC1(C)S[C@@H]2[C@H](NC(=O)Cc3ccccc3)C(=O)N2[C@H]1C(=O)O` [PENICILLIN G], for which the Hit score is 0.164.

`CC1(C)O[C@@H]2[C@@H](CO[C@@]3(COS(N)(=O)=O)OC(C)(C)O[C@@H]23)O1` [TOPIRAMATE]: the Hit score is reported as 0.1748.

In turn, `N#Cc1cc2c(cc1[N+](=O)[O-])=NC(=O)C(=O)N=2` came in with a Hit score of 0.1284.

The compound `OCCOCCN1CCN(C(c2ccccc2)c2ccc(Cl)cc2)CC1` (stereo not drawn) [HYDROXYZINE] displayed a Hit score of 0.00308.

Consider `Cl.OC(CNCC(O)C1CCc2cc(F)ccc2O1)C1CCc2cc(F)ccc2O1` (stereo not drawn) [NEBIVOLOL HYDROCHLORIDE], for which the Hit score is 0.4783.

Take `O=C(Nc1ccc(Cl)cc1)Nc1ccc(Cl)c(Cl)c1` [TRICLOCARBAN]: the Hit score is 0.4616.

As for `CCCCc1nc(C)c(CC(=S)N(C)C)c(=O)n1Cc1ccc(-c2ccccc2-c2nnn[nH]2)cc1`, the Hit score came out at 0.1262.

The compound `CC(C)CN(C[C@@H](O)[C@H](Cc1ccccc1)NC(=O)O[C@H]1CO[C@H]2OCC[C@H]21)S(=O)(=O)c1ccc(N)cc1` yielded a Hit score of 0.38.

With `C[C@H](CCC(=O)O)[C@H]1CC[C@H]2[C@@H]3[C@@H](O)C[C@@H]4C[C@H](O)CC[C@]4(C)[C@H]3CC[C@]12C` [URSODIOL], the Hit score came out at 0.2784.

Compound `COc1ccc(CN2CCN(C(c3ccc(F)cc3)c3ccc(F)cc3)CC2)c(OC)c1OC` [LOMERIZINE] came in with a Hit score of -0.04979.

Compound `N#C[C@@]1(c2ccc3c(N)ncnn23)O[C@H](CO)[C@@H](O)[C@H]1O` [GS-441524] gave a Hit score of 0.865.

`OC[C@H]1O[C@@](CO)(O[C@H]2O[C@H](CO)[C@@H](O)[C@H](O)[C@H]2O)[C@@H](O)[C@@H]1O` [SUCROSE] registered a Hit score of 0.09545.

With `C[C@@H](O)[C@H]1C(=O)N2C(C(=O)O)=C([C@H]3CCCO3)S[C@H]12` [FAROPENEM], the Hit score stood at 0.1823.

For the compound `COc1cc(C)c2c(Oc3cccc(C(F)(F)F)c3)c(OC)cc(NC(C)CCCN)c2n1.O=C(O)CCC(=O)O` (stereo not drawn) [TAFENOQUINE SUCCINATE], the Hit score is recorded as 0.101.

Turning to `CN(C(=O)C(Cl)Cl)c1ccc(O)cc1` [DILOXANIDE], the Hit score stood at -0.0329.

`CCCCC(C)(O)C/C=C/[C@H]1[C@H](O)CC(=O)[C@@H]1CCCCCCC(=O)OC` (stereo partly drawn) [MISOPROSTOL] came in with a Hit score of -0.07952.

`CCc1cc(/C(C)=N/OCc2ccc(C3CCCCC3)c(C(F)(F)F)c2)ccc1CN1CC(C(=O)O)C1` [SIPONIMOD] came in with a Hit score of -0.1293.

Regarding `CO[C@H]1C(=O)[C@]2(C)[C@@H](OC)C[C@H]3OC[C@@]3(OC(C)=O)[C@H]2[C@H](OC(=O)c2ccccc2)[C@]2(O)C[C@H](OC(=O)[C@H](O)[C@@H](NC(=O)OC(C)(C)C)c3ccccc3)C(C)=C1C2(C)C` [CABAZITAXEL], the Hit score was determined as -0.8282.

Consider `CCC(C)(Oc1ccc(C2(c3ccc(OC(C)(CC)C(=O)O)cc3)CCCCC2)cc1)C(=O)O` (stereo not drawn) [CLINOFIBRATE], for which the Hit score is given as 0.1194.

With `CCCN1CC(NS(=O)(=O)N(CC)CC)CC2Cc3c(O)cccc3CC21` (stereo not drawn) [QUINAGOLIDE], the Hit score was 0.09123.

On to `CC(C)Cc1ccc(C(C)C(=O)OCc2ccccn2)cc1` (stereo not drawn) [IBUPROFEN PICONOL], for which the Hit score is 0.1126.

As to `COc1ccc(NC(=O)c2ccc(C(=N)N(C)C)cc2)c(C(=O)Nc2ccc(Cl)cn2)c1` [BETRIXABAN], the Hit score is 0.004778.

`CN(C)C(=O)Oc1cc(OC(=O)N(C)C)cc(C(O)CNC(C)(C)C)c1` (stereo not drawn) [BAMBUTEROL] came in with a Hit score of 0.1323.

In turn, `C[C@]12CC[C@@H]3c4ccc(O)cc4CC[C@H]3[C@@H]1CC[C@@H]2OC(=O)CCC1CCCC1` [ESTRADIOL CYPIONATE] returned a Hit score of 0.1681.

Compound `O=C1[C@H]2CCCC[C@H]2C(=O)N1CCCCN1CCN(c2nsc3ccccc23)CC1` [PEROSPIRONE] yielded a Hit score of 0.1455.

With `CCCC[C@H](NC(=O)[C@@H]1[C@@H]2[C@H](CN1C(=O)[C@@H](NC(=O)NC1(CS(=O)(=O)C(C)(C)C)CCCCC1)C(C)(C)C)C2(C)C)C(=O)C(=O)NC1CC1`, the Hit score came to 0.1004.

Turning to `CCCCCCC(=O)O[C@H]1CC[C@H]2[C@@H]3CCC4=CC(=O)CC[C@]4(C)[C@H]3CC[C@]12C` [TESTOSTERONE ENANTHATE], the Hit score amounted to 0.1237.

The compound `C=C1c2c(Cl)ccc(O)c2C(=O)C2=C(O)[C@]3(O)C(=O)C(C(N)=O)=C(O)[C@@H](N(C)C)[C@@H]3[C@@H](O)[C@H]12.O=C(O)c1cc(S(=O)(=O)O)ccc1O` [MECLOCYCLINE SULFOSALICYLATE] had a Hit score of 0.1338.

Take `CNC(=O)c1cccc(NC(=O)N2CCC(Oc3ccccc3Cl)CC2)c1`: the Hit score came to 0.1005.

In turn, `CC[C@H](Nc1ncnc2[nH]cnc12)c1nc2cccc(F)c2c(=O)n1-c1ccccc1` [IDELALISIB] came in with a Hit score of 0.4259.

Consider `CCc1cc2c(cc1CC)CC(NC[C@H](O)c1ccc(O)c3[nH]c(=O)ccc13)C2` [INDACATEROL], for which the Hit score is -0.2891.

On to `COc1cc2nccc(Oc3ccc(NC(=O)Nc4cc(C)on4)c(Cl)c3)c2cc1OC` [TIVOZANIB], for which the Hit score is listed as 0.1611.

`N=C(NCCCCCCNC(=N)NC(=N)Nc1ccc(Cl)cc1)NC(=N)Nc1ccc(Cl)cc1` [CHLORHEXIDINE]: the Hit score is 0.08739.

Turning to `CO/N=C(\C(=O)N[C@@H]1C(=O)N2C(C(=O)OCOC(=O)C(C)(C)C)=C(C)CS[C@H]12)c1csc(N)n1`, the Hit score came out at 0.2495.

As for `CCCN[C@@H]1CCc2nc(N)sc2C1` [DEXPRAMIPEXOLE], the Hit score was found to be 0.07275.

Compound `CC[C@@H]1/C=C(\C)C[C@H](C)C[C@H](OC)[C@H]2O[C@@](O)(C(=O)C(=O)N3CCCC[C@H]3C(=O)O[C@H](/C(C)=C/[C@@H]3CC[C@H](Cl)[C@H](OC)C3)[C@H](C)[C@@H](O)CC1=O)[C@H](C)C[C@@H]2OC` [PIMECROLIMUS] registered a Hit score of 0.2951.

Turning to `CC(C)COc1ccc(CNC(=O)N(Cc2ccc(F)cc2)C2CCN(C)CC2)cc1` [PIMAVANSERIN], the Hit score is on record as -0.09171.

The compound `Cc1ccc(/C=C2/C(=O)C3(C)CCC2C3(C)C)cc1` (stereo not drawn) [ENZACAMENE] returned a Hit score of 0.1975.

On to `Cn1cnc2c(F)c(Nc3ccc(Br)cc3F)c(C(=O)NOCCO)cc21` [BINIMETINIB], for which the Hit score stood at 0.0233.

Take `CC(C)NCC(O)COc1cccc2[nH]ccc12` (stereo not drawn) [PINDOLOL]: the Hit score was determined as 0.3758.

`CCCCCCOC(=O)CCC(=O)CN` [HEXAMINOLEVULINATE] registered a Hit score of 0.1128.

For the compound `O=C(O)CCC/C=C\CC1C(O)CC(O)C1/C=C/C(O)COc1cccc(Cl)c1` (stereo not drawn) [CLOPROSTENOL], the Hit score is given as -0.03107.

On to `C[C@]12CC[C@H]3[C@@H](CC[C@@]45O[C@@H]4C(O)=C(C#N)C[C@]35C)[C@@H]1CC[C@@H]2O` [TRILOSTANE], for which the Hit score stood at 0.3178.

Consider `C=C1[C@H](CO)[C@@H](O)C[C@@H]1n1cnc2c(=O)[nH]c(N)nc21.O`, for which the Hit score came out at 0.1346.

As to `CO/N=C(\C(=O)N[C@@H]1C(=O)N2C(C(=O)O)=C(CSc3nnnn3C)CS[C@H]12)c1csc(N)n1` [CEFMENOXIME], the Hit score was 0.1641.

As to `CC(C)/N=c1\cc2n(-c3ccc(Cl)cc3)c3ccccc3nc-2cc1Nc1ccc(Cl)cc1` [CLOFAZIMINE], the Hit score was found to be 0.5936.

As for `Cc1c(O)cccc1C(=O)N[C@@H](CSc1ccccc1)[C@H](O)CN1C[C@H]2CCCC[C@H]2C[C@H]1C(=O)NC(C)(C)C`, the Hit score was 0.1621.

`CC(C)(C)NCC(O)c1cc(Cl)c(N)c(Cl)c1` (stereo not drawn) [CLENBUTEROL] showed a Hit score of -0.07437.

`CCn1c(=O)c2c(nc(/C=C/c3ccc(OC)c(OC)c3)n2C)n(CC)c1=O` [ISTRADEFYLLINE] gave a Hit score of 0.1372.

`Cc1cc(-c2ccc(/N=N/c3ccc4c(S(=O)(=O)[O-])cc(S(=O)(=O)[O-])c(N)c4c3O)c(C)c2)ccc1/N=N/c1ccc2c(S(=O)(=O)[O-])cc(S(=O)(=O)[O-])c(N)c2c1O.[Na+].[Na+].[Na+].[Na+]` [EVANS BLUE] returned a Hit score of 0.2486.

For the compound `C=C1CC[C@H](O)C/C1=C/C=C1\CCC[C@]2(C)[C@@H]([C@H](C)CCCC(C)C)CC[C@@H]12` [CHOLECALCIFEROL], the Hit score is recorded as 0.2186.

Compound `OC(CCN1CCCCC1)(c1ccccc1)C1CCCCC1` (stereo not drawn) [TRIHEXYPHENIDYL] came in with a Hit score of 0.4673.

Compound `CCCCCCCCCCCCCCCC(=O)O[C@@H]1[C@@H](O)[C@@H](O)[C@@H]([C@H](NC(=O)[C@@H]2C[C@@H](CCC)CN2C)[C@H](C)Cl)O[C@@H]1SC` [CLINDAMYCIN PALMITATE] registered a Hit score of 0.1881.

`CC(=O)O[C@]1(C(C)=O)CC[C@H]2[C@@H]3C=C(C)C4=CC(=O)CC[C@@H]4[C@H]3CC[C@@]21C` [NOMEGESTROL ACETATE]: the Hit score was 0.2782.

As to `C/C=C/C[C@@H](C)[C@@H](O)[C@H]1C(=O)N[C@@H](CC)C(=O)N(C)CC(=O)N(C)[C@@H](CC(C)C)C(=O)N[C@@H](C(C)C)C(=O)N(C)[C@@H](CC(C)C)C(=O)N[C@@H](C)C(=O)N[C@H](C)C(=O)N(C)[C@@H](CC(C)C)C(=O)N(C)[C@@H](CC(C)C)C(=O)N(C)[C@@H](C(C)C)C(=O)N1C` [CYCLOSPORINE], the Hit score is reported as 0.07198.

The compound `C=CCc1ccccc1OCC(O)CNC(C)C` (stereo not drawn) [ALPRENOLOL] returned a Hit score of 0.3773.

The compound `O=[N+]([O-])/N=C1\NCCN1Cc1ccc(Cl)nc1` [IMIDACLOPRID] displayed a Hit score of 0.158.

`C[C@H]1C[C@@H]2[C@H]([C@@H](O)C[C@@]3(C)[C@H]2CC[C@]3(O)C(=O)CO)[C@@]2(C)C=CC(=O)C=C12` [METHYLPREDNISOLONE] gave a Hit score of 0.1629.
